Among the data in PubChem BioAssay AID1508600 (Functional Genomics Laboratory (NCATS/FGL), 2020) are z-score values, retold here.

In all, about 53,000 sequences went through this assay and about 3,700 (7%) were called active.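 How the source made its calls: active means gene knockdowns whose robust z-score for IL-1 alpha signal is at least 2 or at most -2, so actives lie on both sides; inactive means the rest.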 This excerpt belongs to a sample that is enriched for actives.

This test is described as follows: Components of the Cytosolic LPS Sensing Pathway: Gene Identification via Genome-wide siRNA Screen.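 Further: robust z of the log signal after scaling to non-targeting control siRNA wells of the plate.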 Particulars: RAW264.7 macrophages, IL-1a HTRF, actives lie on both sides, screened at 100 nM (by protocol), cells primed 5 h with Pam3CSK4 first. The essentials:
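Three distinct siRNAs per gene were tested singly at 100 nM in RAW264.7 macrophages. Following Pam3CSK4 priming and 24 hour LipidA transfection, IL-1a secretion was read by HTRF.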
(In general: Time-resolved FRET reads energy transfer from a long-lived donor to a nearby acceptor.)
For the sequence GCUGCCUAUGGCUUCUUCCTT against Tmem160, the z-score is -1.37 (inactive).
Next, GGCGGAAAUCAAAGGAGGATT against Dnmt1: 0.791 (inactive).
For the sequence GGUAACAAAUGCUGUUUUATT against Cul1, the z-score was 0.459 (inactive).
Next, GCCUAUGCAGCUCUCUCUGTT against Acat3: 0.772 (inactive).
Take GGUCUGGUGUUGUAGGAUATT against Map1lc3b: the z-score is 2.71 (active).
Turning to GCAUACCAUCUUAUUUUGGTT against Sptlc1, the z-score was 0.159 (inactive).
For the sequence CGACAGACAUCGCUAUAAUTT against Gm11437, the z-score was -0.296 (inactive).
In the case of GGACCAUCCUACAUCGGUCTT against Fpgs, the z-score is 1.02 (inactive).
Next, GGCGAACACUGUCAUGAAUTT against Spin4: 3.37 (active).
As to GGUUUUUAACCAAACAUGATT against Actr3, the z-score was -0.784 (inactive).
Consider CGAACUGAAGGUUUUCAAUTT against Knstrn, for which the z-score was 0.422 (inactive).
With UAAAUGAGCUCGUAAUCUUTT against Olfr874, the z-score was 3.23 (active).
Regarding CGGCAUCCAGUCUCAGAUGTT against Coch, the z-score is 1.88 (inactive).
Next, GGUGAGACUAUAAAGAUAATT against Piwil4: 0.841 (inactive).
As for GCAACAAAUCAGAUUUGACTT against Dhdh, the z-score is 0.246 (inactive).
Next, GGGUUUCCUACAGAGUACCTT against Amer3: -0.845 (inactive); GGUUGAACAUAAGCACAAUTT against Cdkn2aip: -0.42 (inactive).
In the case of GCACCAUUAAGGUUGCCAATT against Nudt11, the z-score is -1.16 (inactive).
The same measure for GCUCGCUAAAGUGAUUAAATT against Gm5533: 0.867 (inactive); for GGCCUCUAUCUUCCAACAATT against Tent4a: -2.06 (active).
For GGGUGCAUAAGCAAGCUGUTT against Nkiras2, the z-score is -0.992 (inactive).
Next, CCCAGUAUCAGACUAUCAUTT against Inpp4a: -0.178 (inactive).
Consider “GGAGAUAUGGCCAUCACUCTT against Toe1”, for which the z-score is 1.11 (inactive).
CCAAGUGCUAAACAAGACATT against Spata31: the z-score is 1.06 (inactive).
Next, GGAUCAACCACAUCAGCUCTT against Hrh2: -0.838 (inactive); GCAAUGGAACCACCUCUGATT against Zic5: 1.41 (inactive); GGACUACCAGUUUUACAUCTT against Ssr1: 1.25 (inactive).
Turning to GGCACAUUGCUGAAGCCCATT against Aldoa, the z-score is -2.42 (active).
Turning to CAGCGAUCCAAGUACCUGGTT against Mbp, the z-score is 0.568 (inactive).
The same measure for GGAGAAAAUACAACUGUGATT against Ctrc: -1.05 (inactive); for GGAUUCUUCGCUCCAAUGATT against Pacs1: 0.73 (inactive); for GGAUUCGAGUGGUAACAAGTT against Nmral1: 0.617 (inactive).
GGAGAAAGGUUUUGUUAUGTT against Gtf2h2: the z-score is 1.5 (inactive).
Consider GCUUCGAGAACUUUCUCCCTT against Nrtn, for which the z-score is 0.818 (inactive).
In the case of GGAUCUUUUCAGGUUCUAATT against Olfr659, the z-score is 0.377 (inactive).
Consider GGAUGCUUUAACUUCAAACTT against Crebrf, for which the z-score is 2.56 (active).
The same measure for GGUCACAAACAGAUUAAUUTT against Ahcy: -0.404 (inactive).
Regarding GUCACUGAUACUCAAUAAATT against Vmn1r172, the z-score was -1.45 (inactive).
On to GGAGGAUGAGAAAGAAGAGTT against Gja8, for which the z-score was -0.176 (inactive).
Consider CCCUUUACAUUACUCUAGCTT against Olfr715, for which the z-score is 0.141 (inactive).
In the case of GCCACGAUAAUUCAGGAGUTT against Aurkc, the z-score is 2.27 (active).
With GGAGAAAAGUACCAAGAUGTT against Ifi27l2b, the z-score is -1.15 (inactive).
Turning to GGAAUUCACAUUUGACUGUTT against Irx3os, the z-score was 0.31 (inactive).
The same measure for GGUCUAUUUGACCUCUUAATT against Bcl2l13: 2.22 (active).
Turning to GCUCUCUGAAAGAGUAUUGTT against Khdrbs2, the z-score was 0.963 (inactive).
Take GGUCUUCUACAACUCGGAATT against Sgpp1: the z-score was -0.146 (inactive).
Consider GGAAACUUCCCUUCCUAACTT against Snrpc, for which the z-score was -0.397 (inactive).
Next, GGAGUCACACCUGAAUUGCTT against Cep89: 0.129 (inactive); GCCUGAUAGUGCAGAAACATT against Rabl2: -0.233 (inactive); GGGACAAUUCAGGAUGGAGTT against Ift88: 0.0559 (inactive).
Turning to GCCCAAACGAAAAAUGGCCTT against Abl1, the z-score is 2.95 (active).
As for GGACGAGUCACACUUUGGATT against Cdyl2, the z-score is -0.328 (inactive).
Turning to GAUGGAGAAACUGAAGAAGTT against Olfml2a, the z-score was -0.117 (inactive).
Next, GGAAAUGGUAAUUUUCAGUTT against Slc25a36: -0.242 (inactive); GGAAUCAGUGACCUUUUUCTT against Arf2: -2.05 (active).
For CCAAAUGUAGCGGAACUGATT against Rsu1, the z-score is 0.195 (inactive).
In the case of CCAUGCACAAUUACAAGCUTT against Ret, the z-score was -0.000288 (inactive).
As to CCUACUAAACUCAGUCUUUTT against Kap, the z-score was 1.08 (inactive).
As to GGCCUUUGUAGUAUCCCAGTT against Nudt16, the z-score was -0.709 (inactive).
For CGUAUGCAGAACAACAUUUTT against Klhl2, the z-score is 1.77 (inactive).
Take GCCAUAGGAGUGAUUGGAUTT against E130018O15Rik: the z-score was -1.66 (inactive).
The same measure for GGUGGACGUACUUUUUAACTT against Gata3: 2.59 (active); for CCAGAGAGAUACCUGAUCUTT against Tas2r113: -0.993 (inactive).
Regarding GGUCAUCUCAGUACUACAATT against Dgat2, the z-score was 0.251 (inactive).
For CCAUCUUGGAGAUCCUGAUTT against Kat5, the z-score was -2.46 (active).
On to GGAAGCAGAAUUGUAAAGATT against Hrk, for which the z-score is -1.09 (inactive).
With CCAAACACUAUGUGACAAGTT against Trim8, the z-score is -0.626 (inactive).
CGCAUGAUAACUAGAGAAUTT against Slitrk3: the z-score was -0.269 (inactive).
With GGAGAAGCAUUAUUUUGAATT against Myb, the z-score is 0.798 (inactive).
As for GGAGAAUGCUAAGGUUACUTT against Pcdhga9, the z-score is 0.269 (inactive).
For the sequence CCCUGCUAAAAUCGACCUGTT against Plekha8, the z-score is -0.912 (inactive).
As for GGAAGUAAAAACAUACCUUTT against Chac2, the z-score is 2.02 (active).
Next, GGUGGUGAACUGUUUGACCTT against Pnck: -1.58 (inactive); GGACCAGUUUAUCCAGCACTT against Mc3r: -0.699 (inactive).
Turning to GGAAGGAACCGUUCUAUAATT against Serpinc1, the z-score is 0.221 (inactive).
Turning to GCACCUCUGACAAGGUUCUTT against Plin1, the z-score is 2.65 (active).
In the case of CGGCUGCAUUUCAACAAGGTT against Snrpc, the z-score is -1.92 (inactive).
Turning to GGAAUUGUCUAACAGGCUGTT against Hoxd12, the z-score was -0.025 (inactive).
Next, GGUGGAUAAAGCUUAAAUATT against V1rg10: -0.258 (inactive); GGUCUCGCUCCAAGGAAGATT against Tra2b: 2.56 (active).
On to GGAAGAAAUGUACAAACUGTT against Spg21, for which the z-score is 1.63 (inactive).
In the case of GCCAUGACUAUGUUUUCCGTT against St6galnac1, the z-score was -0.578 (inactive).
As to GCAUUUAAGGACCUUGUAATT against Olfr813, the z-score is -1.5 (inactive).
For GGGCUGAUCUUUUUAACUGTT against Tpm3, the z-score is -0.581 (inactive).
With UGAAUAAGGUGUGGUGCUCTT against Vmn1r148, the z-score was 0.607 (inactive).
The same measure for “GGCUUAUUAUCAGGAAAUGTT against Plcz1”: -1.32 (inactive); for GGUCCACUUAGUGGCUUAATT against Atp5pb: -0.227 (inactive); for GGAGUAUGUGGAAUGUCUATT against Creb3l1: -0.903 (inactive).
The same measure for GCACUUCCCUCCCUAUGCATT against Cep20: -2.11 (active); for CCCUGAAGGCUUACUUUUUTT against Cfap299: -0.231 (inactive).
Turning to GGUGAAUAAAGACCGAGGUTT against Anks6, the z-score was -1.58 (inactive).
For the sequence GGAUGCAAUCGACAUGGAGTT against Atp5pb, the z-score was 2.71 (active).
Next, GGCAGGAUAUGUAUUCUGATT against Tmem121b: 1.15 (inactive).
Next, CCGAGGACUAUUUGAAACGTT against Mrtfa: -1.46 (inactive); GGAAUUCGAUGCAUUUGUATT against Il18rap: -0.34 (inactive).
For the sequence GGGCAUUGGCAAGAAAAAGTT against Ahdc1, the z-score is -0.543 (inactive).
The same measure for GCCUUUACACUAAUGAUAATT against Cilp: 0.455 (inactive); for CGAGCUUAUCAUCAGCGACTT against Polr2f: -2.74 (active); for GCCUUAGGUUGAUAGGAGGTT against Tas2r110: -0.191 (inactive).
As to CGGAGGUGGCUAUAAAAAUTT against Sik2, the z-score is 0.0967 (inactive).
As for CCAUACAUAUAGACAAUCCTT against AY358078, the z-score was 0.796 (inactive).
Turning to GCGUUUGGGCCGGAAGAAATT against Smo, the z-score was 0.57 (inactive).
Consider GGUCUUCUCCGAGUACUUUTT against Ap1m1, for which the z-score is 4.38 (active).
Regarding GGUUCAGACAACUCAGUGGTT against Pbx1, the z-score is 0.813 (inactive).
Take GGCAGAGUAUGAGUUUGACTT against Camk1: the z-score is 0.699 (inactive).
The same measure for GGAGUUUCAACUCUUCUUCTT against Necab2: -0.576 (inactive); for GGAGAUACCGGGAAUCCAATT against Rpl19: 0.146 (inactive).
With CCCGUACAUUGAGUGCAAUTT against 6330403K07Rik, the z-score is 0.414 (inactive).
